Reference: PubChem BioAssay AID1159580 (chemical genetic matrix, 2015)
The campaign covered roughly 5,500 compounds. About 2,000 (36%) were called active. About 18% were inconclusive and are not listed. No stated cut-off is given here; in the data, active means normalized growth mostly below about 0.91 (no sharp cut-off); inconclusive means no clear call, values can overlap the other calls; inactive means mostly above about 0.92. This is one part of the list.

Test: chemical genetic growth profiling, strain panel (AID 1159580);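 further: tested at 20 µM; growth read once vehicle control cultures reached saturation at 30 °C; 1 = growth at the plate median or of vehicle wells; lower values mean less growth of the strain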
Conditions: growth OD

Measured: normalized growth

CC(C)N1C(=O)c2ccccc2NS1(=O)=O
inactive: S. cerevisiae deletion strains, locus YKL009W, strain mrt4, active compounds read low 1.01 | S. cerevisiae deletion strains, locus YKL068W, active compounds read low 0.994 | S. cerevisiae deletion strains, locus YKL085W, strain MDH1 (second series), active compounds read low 0.997 | S. cerevisiae deletion strains, locus YKL085W, strain MDH1, active compounds read low 0.997 | S. cerevisiae deletion strains, locus YKL160W, strain elf1, active compounds read low 0.974 | S. cerevisiae deletion strains, locus YKL190W, strain CNB1, active compounds read low 0.998 | S. cerevisiae deletion strains, locus YKR001C, strain vps1, active compounds read low 1.01 | S. cerevisiae deletion strains, locus YKR026C, strain gcn3, active compounds read low 0.972 | S. cerevisiae deletion strains, locus YKR091W, strain srl3, active compounds read low 0.958 | S. cerevisiae deletion strains, locus YLL001W, strain dnm1, active compounds read low 0.937 | S. cerevisiae deletion strains, locus YLL026W, active compounds read low 0.971 | S. cerevisiae deletion strains, locus YLL041C, strain sdh2, active compounds read low 0.958 | S. cerevisiae deletion strains, locus YLR027C, strain aat2, active compounds read low 0.964 | S. cerevisiae deletion strains, locus YLR039C, strain RIC1, active compounds read low 1.03 | S. cerevisiae deletion strains, locus YLR058C, strain SHM2, active compounds read low 1 | S. cerevisiae deletion strains, locus YLR102C, strain apc9, active compounds read low 1 | S. cerevisiae deletion strains, locus YLR113W, strain HOG1, active compounds read low 0.964 | S. cerevisiae deletion strains, locus YLR221C, strain rsa3, active compounds read low 0.994 | S. cerevisiae deletion strains, locus YLR258W, strain gsy2, active compounds read low 0.98 | S. cerevisiae deletion strains, locus YLR262C, strain YPT6 (second series), active compounds read low 0.983 | S. cerevisiae deletion strains, locus YLR262C, strain YPT6, active compounds read low 1.02 | S. cerevisiae deletion strains, locus YLR268W, strain sec22, active compounds read low 1.01 | S. cerevisiae deletion strains, locus YLR320W, strain mms22, active compounds read low 1.01 | S. cerevisiae deletion strains, locus YLR330W, strain CHS5, active compounds read low 0.994 | S. cerevisiae deletion strains, locus YLR342W, strain FKS1 (second series), active compounds read low 1 | S. cerevisiae deletion strains, locus YLR342W, strain FKS1, active compounds read low 0.98 | S. cerevisiae deletion strains, locus YLR357W, strain rsc2, active compounds read low 0.978 | S. cerevisiae deletion strains, locus YLR370C, strain arc18, active compounds read low 0.973 | S. cerevisiae deletion strains, locus YLR371W, strain rom2, active compounds read low 1 | S. cerevisiae deletion strains, locus YLR384C, strain iki3, active compounds read low 0.974 | S. cerevisiae deletion strains, locus YLR418C, strain cdc73, active compounds read low 1.02 | S. cerevisiae deletion strains, locus YML016C, strain PPZ1, active compounds read low 0.997 | S. cerevisiae deletion strains, locus YML032C, strain rad52, active compounds read low 1.01 | S. cerevisiae deletion strains, locus YML120C, strain ndi1, active compounds read low 0.956 | S. cerevisiae deletion strains, locus YML124C, strain tub3, active compounds read low 1 | S. cerevisiae deletion strains, locus YMR058W, strain fet3, active compounds read low 0.968 | S. cerevisiae deletion strains, locus YMR078C, strain ctf18, active compounds read low 0.998 | S. cerevisiae deletion strains, locus YMR125W, strain sto1, active compounds read low 0.933 | S. cerevisiae deletion strains, locus YMR129W, active compounds read low 0.964 | S. cerevisiae deletion strains, locus YMR205C, strain PFK2, active compounds read low 0.961 | S. cerevisiae deletion strains, locus YMR223W, strain ubp8, active compounds read low 1 | S. cerevisiae deletion strains, locus YMR231W, strain pep5, active compounds read low 0.974 | S. cerevisiae deletion strains, locus YMR263W, strain SAP30, active compounds read low 1.01 | S. cerevisiae deletion strains, locus YMR307W, strain GAS1, active compounds read low 1.03 | S. cerevisiae deletion strains, locus YNL067W, strain RPL9B, active compounds read low 0.995 | S. cerevisiae deletion strains, locus YNL071W, strain lat1, active compounds read low 0.98 | S. cerevisiae deletion strains, locus YNL128W, strain TEP1, active compounds read low 1.01 | S. cerevisiae deletion strains, locus YNL153C, strain GIM3, active compounds read low 0.994 | S. cerevisiae deletion strains, locus YNL183C, strain NPR1, active compounds read low 0.973 | S. cerevisiae deletion strains, locus YNL209W, strain ssb2, active compounds read low 0.963 | S. cerevisiae deletion strains, locus YNL233W, strain BNI4, active compounds read low 0.997 | S. cerevisiae deletion strains, locus YNL248C, strain rpa49, active compounds read low 0.99 | S. cerevisiae deletion strains, locus YNL250W, strain rad50, active compounds read low 0.997 | S. cerevisiae deletion strains, locus YNL271C, strain bni1, active compounds read low 0.998 | S. cerevisiae deletion strains, locus YNL298W, strain CLA4, active compounds read low 1.01 | S. cerevisiae deletion strains, locus YNL307C, strain MCK1, active compounds read low 1.01 | S. cerevisiae deletion strains, locus YNL322C, strain KRE1 (second series), active compounds read low 0.951 | S. cerevisiae deletion strains, locus YNL322C, strain KRE1, active compounds read low 1 | S. cerevisiae deletion strains, locus YNR049C, strain mso1, active compounds read low 0.952 | S. cerevisiae deletion strains, locus YNR052C, strain pop2, active compounds read low 0.996 | S. cerevisiae deletion strains, locus YOL006C, strain TOP1, active compounds read low 1.06 | S. cerevisiae deletion strains, locus YOL012C, strain htz1 1.04 | S. cerevisiae deletion strains, locus YOL147C, strain pex11, active compounds read low 0.997 | S. cerevisiae deletion strains, locus YOR001W, strain rrp6, active compounds read low 0.967 | S. cerevisiae deletion strains, locus YOR061W, strain CKA2, active compounds read low 0.998 | S. cerevisiae deletion strains, locus YOR069W, strain VPS5, active compounds read low 0.989 | S. cerevisiae deletion strains, locus YOR070C, strain gyp1, active compounds read low 0.983 | S. cerevisiae deletion strains, locus YOR080W, strain dia2, active compounds read low 0.98 | S. cerevisiae deletion strains, locus YOR083W, strain WHI5, active compounds read low 0.964 | S. cerevisiae deletion strains, locus YOR106W, strain vam3, active compounds read low 0.966 | S. cerevisiae deletion strains, locus YOR136W, strain idh2, active compounds read low 1 | S. cerevisiae deletion strains, locus YOR144C, strain elg1, active compounds read low 0.999 | S. cerevisiae deletion strains, locus YOR184W, strain ser1, active compounds read low 1.01 | S. cerevisiae deletion strains, locus YOR231W, strain MKK1, active compounds read low 0.998 | S. cerevisiae deletion strains, locus YOR265W, strain rbl2, active compounds read low 0.973 | S. cerevisiae deletion strains, locus YOR270C, strain vph1, active compounds read low 0.97 | S. cerevisiae deletion strains, locus YOR290C, strain snf2, active compounds read low 0.96 | S. cerevisiae deletion strains, locus YOR316C, strain cot1, active compounds read low 1.01 | S. cerevisiae deletion strains, locus YPL051W, strain arl3, active compounds read low 0.981 | S. cerevisiae deletion strains, locus YPL055C, strain LGE1, active compounds read low 1.02 | S. cerevisiae deletion strains, locus YPL078C, strain atp4, active compounds read low 0.961 | S. cerevisiae deletion strains, locus YPL106C, strain sse1, active compounds read low 0.971 | S. cerevisiae deletion strains, locus YPL240C, strain hsp82, active compounds read low 0.968 | S. cerevisiae deletion strains, locus YPL241C, strain CIN2, active compounds read low 0.999 | S. cerevisiae deletion strains, locus YPL256C, strain CLN2, active compounds read low 0.987 | S. cerevisiae deletion strains, locus YPR119W, strain clb2, active compounds read low 0.99 | S. cerevisiae deletion strains, locus YPR141C, strain kar3, active compounds read low 1.01 | S. cerevisiae deletion strains, locus YPR163C, strain tif3, active compounds read low 1 | S. cerevisiae deletion strains, locus YPR167C, strain met16, active compounds read low 0.996 | S. cerevisiae deletion strains, strain wtn01, active compounds read low 1.01 | S. cerevisiae strains, strain wild type, active compounds read low 0.997
